Bioassay records: PubChem, National Center for Advancing Translational Sciences (NCATS)
A selection: hits, their analogues and other compounds. The true share with any hit is near 5.5%.
RORg inh = qHTS for inhibitors of ROR gamma transcriptional activity; Nuclear receptor ROR-gamma (Mus musculus), P51450; Drosophila S2 Gal4-RORgamma UAS-luciferase reporter, 20 h; Potency, µM (titrated, usually from 53.6 µM), usual class: inhibitors; hit rate 5.4% among 310,000; further: nearly all actives have a fitted effect of over 60% in size
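Read-out: Photinus luciferase luminescence; inhibitors lower reporter signal. Insect Schneider cells with Gal4-ROR gamma fusion under metallothionein promoter, UAS reporter; 700 uM final copper sulfate induction, 20 hr, ambient temperature.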
CtBP-E1A blk = qHTS Assay for Inhibitors of the CtBP/E1A Interaction | activity change, % (test concentration not listed) | AlphaScreen GST-E1A/His-CtBP binding, 1536-well; hits give low values | hit rate 0.49% among 340,000 | CtBP / adenovirus E1A interaction (AlphaScreen); in the data active means activity change below about -65%; inconclusive means mostly about -30% to -63%
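Protein mix (5X: 125 nM each GST-E1A, His-CtBP) was incubated with pinned compound 2 h at 37 deg C in dark, in 50 mM Tris pH 8.0 buffer with 300 mM NaCl. Glutathione donor and nickel acceptor beads followed; AlphaScreen signal read after 1 h.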
CBFb RUNX1 block = qHTS Assay for Compounds Blocking the Interaction Between CBF-beta and RUNX1 for the Treatment of Acute Myeloid Leukemia; Runt-related transcription factor 1 (Homo sapiens) + Core-binding factor subunit beta …; AlphaScreen CBFb-His/RUNX1-biotin binding, biochemical; Potency, µM (titrated, usually from 59.8 µM), hits mostly inhibitors; 230,000 tested, under 10 active; AID 1477, 2009
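AlphaScreen binding: CBFb-His and RUNX1-biotin (30 nM each) preincubated 20 min, compound added for 15 min, then nickel and streptavidin beads for 90 min, all at room temperature. Disruption of the interaction by any mechanism counts as activity.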
MBNL1 CUG block = qHTS Assay for Inhibitors of MBNL1-poly(CUG) RNA binding; hit rate 0.036% among 280,000; Muscleblind-like protein 1 (Homo sapiens), Q9NR56; Potency, µM (doses to about 57.5 µM), usual class: inhibitors; TR-FRET MBNL1-His/biotin-(CUG)12 binding, 665/545 ratio; active means well fitted inhibition curve with a large enough effect in the signal ratio, with a control signal flat, not every such curve was filed as active; inconclusive means small, poorly fitted or top-dose-only effect, or effect the other way, or a change in a side signal; inactive means no such curve, though single readings can be large or run the other way; the % refers to the signal ratio
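TR-FRET readout: Ex 340 nm, 665/545 nm emission ratio, normalized to buffer-only (basal) and MBNL1-(CUG)12 controls. Complex of MBNL1-His with Biotin-(CUG)12, compounds 92 nM–58 uM, incubated 60 min at room temperature.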
Gal4-VP16 FLuc = VP16 counterscreen qHTS for inhibitors of ROR gamma transcriptional activity; Drosophila S2 Gal4-VP16 UAS-luciferase, luminescence, 20 h; Potency, µM (doses to about 53.6 µM), hits mostly inhibitors; hit rate 3.5% among 310,000; AID 2546, 2010;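 further: Gal4-VP16 expression switched on by copper sulfate through the metallothionein promoter; nearly all actives have a fitted effect of over 50% in size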
Six1-Eya2 inh = qHTS Assay for Inhibitors of the Six1/Eya2 Interaction; activity change, % (test concentration not listed); AlphaScreen GST-Six1/His-Eya2 binding, biochemical; hits give low values; hit rate 0.56% among 360,000; in the data active means activity change below about -65%; inconclusive means mostly about -30% to -63%
Target sequence (O00167 whole entry, looked up): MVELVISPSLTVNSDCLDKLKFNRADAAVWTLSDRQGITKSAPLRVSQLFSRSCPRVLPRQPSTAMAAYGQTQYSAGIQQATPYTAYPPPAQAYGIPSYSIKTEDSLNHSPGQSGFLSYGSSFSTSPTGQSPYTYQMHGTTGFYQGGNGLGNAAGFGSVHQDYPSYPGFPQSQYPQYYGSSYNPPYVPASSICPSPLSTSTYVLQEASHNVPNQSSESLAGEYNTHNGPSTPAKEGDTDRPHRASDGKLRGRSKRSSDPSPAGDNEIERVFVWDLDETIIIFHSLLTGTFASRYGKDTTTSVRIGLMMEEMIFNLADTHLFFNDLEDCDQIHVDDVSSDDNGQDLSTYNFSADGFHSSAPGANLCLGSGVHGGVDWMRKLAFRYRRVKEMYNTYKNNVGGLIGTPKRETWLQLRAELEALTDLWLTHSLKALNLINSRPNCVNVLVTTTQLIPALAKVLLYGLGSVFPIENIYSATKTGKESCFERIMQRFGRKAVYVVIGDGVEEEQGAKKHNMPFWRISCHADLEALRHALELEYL
Target sequence (Q15475 whole entry, looked up): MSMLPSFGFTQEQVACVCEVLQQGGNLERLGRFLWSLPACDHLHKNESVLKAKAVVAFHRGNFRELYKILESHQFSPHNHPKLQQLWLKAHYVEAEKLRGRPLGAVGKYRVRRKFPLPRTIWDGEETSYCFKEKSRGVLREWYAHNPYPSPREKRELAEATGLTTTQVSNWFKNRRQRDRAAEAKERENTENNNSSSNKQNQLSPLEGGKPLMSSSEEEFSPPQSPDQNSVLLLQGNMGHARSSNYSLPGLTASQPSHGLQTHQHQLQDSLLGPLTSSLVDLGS
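Homogeneous AlphaScreen proximity assay pairing GST-Six1 with His-tagged Eya2 (added as 5X mix: 250 nM and 500 nM) in 50 mM Tris pH 8.0, 300 mM NaCl, 1 mM TCEP. Glutathione donor and nickel acceptor beads; 1 h, 37 °C, dark.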
Large screens that a line does not name were inactive. Unless noted, the call rests on the fitted dose curve; in most records, active means well fitted curve in the direction sought with a large enough effect; inconclusive means small, poorly fitted or top-dose-only effect, or another doubt; inactive means no such curve, though single readings can be large; an effect the other way counts as inactive or inconclusive.

COc1ccc(Cl)cc1C(=O)NNC(=S)NC(=O)c1ccc(F)c(F)c1	RORg inh 7.1µM, Gal4-VP16 FLuc 11µM (no result: CBFb RUNX1 block)
S=C(c1cn(Cc2ccccc2)c2ccccc12)N1CCOCC1	RORg inh 11µM
CCOC(=O)N1CCN(S(=O)(=O)c2ccc(C(=O)Nc3nnc(CC)o3)cc2)CC1	RORg inh inconclusive, Gal4-VP16 FLuc inconclusive, Six1-Eya2 inh inconclusive (no result: MBNL1 CUG block)
CC1(C)c2ssc(=S)c2-c2ccccc2N1C(=O)CSC1=NCCS1	RORg inh 11µM, CtBP-E1A blk inconclusive, CBFb RUNX1 block inconclusive, MBNL1 CUG block inconclusive, Six1-Eya2 inh inconclusive
CCCOc1cccc(C2C(C(=O)c3ccc(C)o3)=C(O)C(=O)N2c2nc(C)c(C(C)=O)s2)c1 (configuration not stated)	RORg inh 14.1µM (no result: CBFb RUNX1 block)
Cc1ccc(OCc2cc(C(=O)NC(C)Cc3cccc(C)n3)no2)cn1 (configuration not stated)	none (no result: CBFb RUNX1 block)
Cc1ccc(C2=NN(C(=O)c3ccco3)C(O)(C(F)(F)F)C2)cc1 (configuration not stated)	RORg inh inconclusive, Gal4-VP16 FLuc inconclusive
Cn1c(-c2sc(=S)n(-c3ccccc3)c2N)nc2ccccc21	RORg inh 7.94µM
COc1ccc(Cl)cc1NC(=O)CN(C)C(=O)c1cc2ccccc2cc1O	none (no result: RORg inh, CBFb RUNX1 block, MBNL1 CUG block, Gal4-VP16 FLuc)
Cc1cc(C(=O)CCl)c(C)n1-c1ccon1	RORg inh 8.9µM, Gal4-VP16 FLuc inconclusive (no result: MBNL1 CUG block)
COc1ccc(OCC(=O)NNc2c3ccccc3nc3ccccc23)cc1	RORg inh 0.35µM, CtBP-E1A blk inconclusive, MBNL1 CUG block inconclusive, Gal4-VP16 FLuc 7.1µM, Six1-Eya2 inh inconclusive
CCc1nnc(NC(=O)c2ccc(S(=O)(=O)N3CCCC(C)C3)cc2)o1 (configuration not stated)	RORg inh 0.224µM, Gal4-VP16 FLuc 0.631µM (no result: CBFb RUNX1 block)
Cc1ccc(N(CC(=O)Nc2c(C)cccc2C)S(C)(=O)=O)cc1	none (no result: CBFb RUNX1 block)
COc1ccc(CN2CCNC(=O)C2CC(=O)N(C)Cc2ccon2)c(F)c1 (configuration not stated)	none (no result: CBFb RUNX1 block)
COc1ccc(-c2c(-c3ccc(OCC(=O)NN)cc3O)n[nH]c2C)cc1OC	none (no result: CBFb RUNX1 block)
CCCOc1cccc(-c2cc(C(=O)NN)c3ccccc3n2)c1	RORg inh 11.2µM, Gal4-VP16 FLuc inconclusive
Cc1cc(C(=O)CCl)c(C)n1-c1cccc([N+](=O)[O-])c1	RORg inh 8.9µM, Gal4-VP16 FLuc inconclusive
Cc1ccsc1C(=O)Nc1nc2ccccc2[nH]1	RORg inh 2µM, Gal4-VP16 FLuc 7.1µM
COc1cc2[nH]c(=S)nc(NCc3ccccn3)c2cc1OC	CtBP-E1A blk inconclusive, Six1-Eya2 inh -70
Nc1ccccc1SC1CC(=O)N(c2ccc3c(c2)OCO3)C1=O (configuration not stated)	none
COc1cc(NS(=O)(=O)c2ccc(C)cc2)c2ncccc2c1	RORg inh 1µM, CtBP-E1A blk -78.8, CBFb RUNX1 block inconclusive, Gal4-VP16 FLuc 0.794µM, Six1-Eya2 inh -71.7
Cc1ccc(C2CC(c3ccc(Cl)cc3)=NNC2=O)cc1 (configuration not stated)	RORg inh inconclusive, Gal4-VP16 FLuc 14µM
Cc1cccnc1NC(=O)c1ccc2c(c1)OCCO2	none (no result: RORg inh, CBFb RUNX1 block, MBNL1 CUG block, Gal4-VP16 FLuc)
COC(=O)[C@@]1(Cc2ccccc2)[C@H]2c3cc(C(=O)N4CCCC4)n(Cc4ccc(C(F)(F)F)nc4)c3C[C@H]2CN1C(=O)c1ccccc1	none (no result: CtBP-E1A blk, MBNL1 CUG block, Six1-Eya2 inh)
Cc1cc(NC(=O)c2ccc(C)c([N+](=O)[O-])c2)no1	RORg inh 6.31µM
CCOc1ccc(C2C(C#N)=C(N)SC(N)=C2C#N)c(OCC)c1	RORg inh 13µM, Gal4-VP16 FLuc inconclusive
Cc1cccc(S(=O)Cc2ccc(C(=O)N3CCN(C(=O)c4ccco4)CC3)o2)c1 (configuration not stated)	none (no result: CBFb RUNX1 block)
COc1cc(/C=N/Nc2ccccc2)ccc1O	none (no result: CBFb RUNX1 block)
CNC(=O)c1cn2c3c(ccc(Cl)c3c1=O)OC(C)C2 (configuration not stated)	none (no result: RORg inh, CtBP-E1A blk, CBFb RUNX1 block, MBNL1 CUG block, Gal4-VP16 FLuc)
COc1ccc(/C=N/NC(=O)CCn2cnc(-c3ccccc3)c2-c2ccccc2)cc1OC	RORg inh inconclusive, Gal4-VP16 FLuc 12.6µM
Cc1cccc(C(=O)N=C2SC3CS(=O)(=O)CC3N2c2ccccc2)c1 (configuration not stated)	none (no result: RORg inh, CBFb RUNX1 block, MBNL1 CUG block, Gal4-VP16 FLuc)
CC(C)(C)NC(=O)C(=O)NNC(=O)c1cccc(Br)c1	RORg inh inconclusive, Gal4-VP16 FLuc inconclusive
CCCn1c(NC(=O)C2COc3ccccc3O2)nc2ccccc21 (configuration not stated)	RORg inh 1.4µM, Gal4-VP16 FLuc 1.4µM
COC(=O)c1ccc(NC(=S)Nc2ccccn2)cc1	RORg inh 1µM, MBNL1 CUG block inconclusive, Gal4-VP16 FLuc 1µM
Cc1ccccc1NC(=O)c1ccc([N+](=O)[O-])o1	MBNL1 CUG block inconclusive
Cc1cc(C)c2[nH]c(C(=O)Nc3ccc4c(c3)OCO4)cc2c1	RORg inh 0.4µM
O=c1[nH]c(S)nc2sc3c(c12)CCCC3	RORg inh 12.6µM
Nc1c(S(=O)(=O)c2cccs2)c2nc3ccccc3nc2n1/N=C/c1cccc(O)c1	RORg inh inconclusive, CtBP-E1A blk -92, Gal4-VP16 FLuc inconclusive, Six1-Eya2 inh -87
c1ccc(-c2nnc3sc(-c4csc5c4CCCC5)nn23)cc1	RORg inh 6.31µM, Gal4-VP16 FLuc inconclusive
O=C(NN=C1CCCCCC1)c1cc(-c2ccccc2)nc2ccccc12	RORg inh inconclusive
O=C(O)c1ccccc1SC1CC(=O)N(c2ccc3c(c2)OCO3)C1=O (configuration not stated)	RORg inh 3.2µM, Gal4-VP16 FLuc inconclusive
Cn1nccc1NC(=O)Nc1ccccc1	MBNL1 CUG block inconclusive (no result: CBFb RUNX1 block)
N#CCCNS(=O)(=O)c1ccc(C(=O)OCC2CCCCC2)cc1	none (no result: CBFb RUNX1 block)
